# Data reported in the supplement of paper PMC8728848.
# The entries come from a sample that favours the strongest signals as a whole.
# How the values were obtained:
# Assay in all cases: glycan array binding signal (z-score within array); higher = stronger binding
# Settings in all cases: glycan notation: IUPAC condensed, linker removed
# [1] = target: GlcNAc(b1-3)Gal(b1-4)GlcNAc(b1-2)[GlcNAc(b1-3)Gal(b1-4)GlcNAc(b1-6)]Man(a1-6)[GlcNAc(b1-3)Gal(b1-4)GlcNAc(b1-2)Man(a1-3)]Man(b1-4)GlcNAc(b1-4)GlcNAc
# How it was run: (§1)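 Glycan array binding is given as a within-array Z-score, which can be read as non-binding when negative. The arrays, 3228 of them, came from the Consortium for Functional Glycomics database and were retained only where the protein sequence was available. Z-scores were averaged across arrays of the same protein sequence at different concentrations or buffers and across linkers.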
# [2] = target: GlcNAc(b1-3)Gal(b1-4)GlcNAc(b1-3)Gal(b1-4)GlcNAc(b1-2)Man(a1-3)[GlcNAc(b1-3)Gal(b1-4)GlcNAc(b1-3)Gal(b1-4)GlcNAc(b1-2)Man(a1-6)]Man(b1-4)GlcNAc(b1-4)GlcNAc
# How it was run: as §1
# [3] = target: GlcNAc(b1-3)Gal(b1-4)GlcNAc(b1-3)Gal(b1-4)GlcNAc(b1-2)Man(a1-3)[GlcNAc(b1-3)Gal(b1-4)GlcNAc(b1-3)Gal(b1-4)GlcNAc(b1-2)Man(a1-6)]Man(b1-4)GlcNAc(b1-4)[Fuc(a1-6)]GlcNAc
# How it was run: as §1
# [4] = target: GlcNAc(b1-3)Gal(b1-4)GlcNAc(b1-3)Gal(b1-4)GlcNAc(b1-2)[GlcNAc(b1-3)Gal(b1-4)GlcNAc(b1-3)Gal(b1-4)GlcNAc(b1-6)]Man(a1-6)[GlcNAc(b1-3)Gal(b1-4)GlcNAc(b1-3)Gal(b1-4)GlcNAc(b1-2)Man(a1-3)]Man(b1-4)GlcNAc(b1-4)[Fuc(a1-6)]GlcNAc
# How it was run: as §1
# [5] = target: GlcNAc(b1-3)Gal(b1-4)GlcNAc(b1-3)Gal(b1-4)GlcNAc(b1-3)Gal(b1-4)GlcNAc(b1-2)Man(a1-3)[GlcNAc(b1-3)Gal(b1-4)GlcNAc(b1-3)Gal(b1-4)GlcNAc(b1-3)Gal(b1-4)GlcNAc(b1-2)Man(a1-6)]Man(b1-4)GlcNAc(b1-4)GlcNAc
# How it was run: as §1
# [6] = target: GlcNAc(b1-3)Gal(b1-4)GlcNAc(b1-3)Gal(b1-4)GlcNAc(b1-3)Gal(b1-4)GlcNAc(b1-2)Man(a1-3)[GlcNAc(b1-3)Gal(b1-4)GlcNAc(b1-3)Gal(b1-4)GlcNAc(b1-3)Gal(b1-4)GlcNAc(b1-2)Man(a1-6)]Man(b1-4)GlcNAc(b1-4)[Fuc(a1-6)]GlcNAc
# How it was run: as §1
# [7] = target: GlcNAc(b1-3)Gal(b1-4)GlcNAc(b1-3)Gal(b1-4)GlcNAc(b1-3)Gal(b1-4)GlcNAc(b1-2)[GlcNAc(b1-3)Gal(b1-4)GlcNAc(b1-3)Gal(b1-4)GlcNAc(b1-3)Gal(b1-4)GlcNAc(b1-6)]Man(a1-6)[GlcNAc(b1-3)Gal(b1-4)GlcNAc(b1-3)Gal(b1-4)GlcNAc(b1-3)Gal(b1-4)GlcNAc(b1-2)Man(a1-3)]Man(b1-4)GlcNAc(b1-4)[Fuc(a1-6)]GlcNAc
# How it was run: as §1
# [8] = target: GlcNAc(b1-3)Gal(b1-4)GlcNAc(b1-3)Gal(b1-4)GlcNAc(b1-3)Gal(b1-4)GlcNAc(b1-3)Gal(b1-4)GlcNAc(b1-2)Man(a1-3)[GlcNAc(b1-3)Gal(b1-4)GlcNAc(b1-3)Gal(b1-4)GlcNAc(b1-3)Gal(b1-4)GlcNAc(b1-3)Gal(b1-4)GlcNAc(b1-2)Man(a1-6)]Man(b1-4)GlcNAc(b1-4)GlcNAc
# How it was run: as §1
# [9] = target: GlcNAc(b1-3)Gal(b1-4)GlcNAc(b1-3)Gal(b1-4)GlcNAc(b1-3)Gal(b1-4)GlcNAc(b1-3)Gal(b1-4)GlcNAc(b1-2)Man(a1-3)[GlcNAc(b1-3)Gal(b1-4)GlcNAc(b1-3)Gal(b1-4)GlcNAc(b1-3)Gal(b1-4)GlcNAc(b1-3)Gal(b1-4)GlcNAc(b1-2)Man(a1-6)]Man(b1-4)GlcNAc(b1-4)[Fuc(a1-6)]GlcNAc
# How it was run: as §1
# [10] = target: GlcNAc(b1-3)Gal(b1-4)GlcNAc(b1-3)Gal(b1-4)GlcNAc(b1-3)Gal(b1-4)GlcNAc(b1-3)Gal(b1-4)GlcNAc(b1-2)[GlcNAc(b1-3)Gal(b1-4)GlcNAc(b1-3)Gal(b1-4)GlcNAc(b1-3)Gal(b1-4)GlcNAc(b1-3)Gal(b1-4)GlcNAc(b1-6)]Man(a1-6)[GlcNAc(b1-3)Gal(b1-4)GlcNAc(b1-3)Gal(b1-4)GlcNAc(b1-3)Gal(b1-4)GlcNAc(b1-3)Gal(b1-4)GlcNAc(b1-2)Man(a1-3)]Man(b1-4)GlcNAc(b1-4)[Fuc(a1-6)]GlcNAc
# How it was run: as §1
# [11] = target: Man(a1-3)[Man(a1-6)]Man(a1-6)[Man(a1-3)]Man(b1-4)GlcNAc(b1-4)GlcNAc
# How it was run: as §1
# [12] = target: Man(a1-3)[Man(a1-6)]Man(b1-4)GlcNAc(b1-4)[Fuc(a1-6)]GlcNAc
# How it was run: as §1
# [13] = target: Neu5Ac(a2-3)Gal(b1-3)[Neu5Ac(a2-6)]GlcNAc(b1-3)[Fuc(a1-3)[Gal(b1-4)]GlcNAc(b1-6)]Gal(b1-4)Glc
# How it was run: as §1
# [14] = target: Neu5Ac(a2-3)Gal(b1-4)GlcNAc(b1-6)GalNAc
# How it was run: as §1
# [15] = target: Neu5Ac(a2-3)Gal(b1-4)[Fuc(a1-3)]GlcNAc(b1-6)[Gal(b1-3)]GalNAc
# How it was run: as §1
# [16] = target: Neu5Ac(a2-3)[GalNAc(b1-4)]Gal(b1-4)GlcNAc(b1-3)GalNAc
# How it was run: as §1
# [17] = target: Neu5Ac(a2-6)Gal(b1-4)GlcNAc(b1-2)Man(a1-3)[GlcNAc(b1-4)][Neu5Ac(a2-6)Gal(b1-4)GlcNAc(b1-2)Man(a1-6)]Man(b1-4)GlcNAc(b1-4)GlcNAc
# How it was run: as §1
# [18] = target: Neu5Ac(a2-6)Gal(b1-4)GlcNAc(b1-3)[Neu5Ac(a2-6)Gal(b1-4)GlcNAc(b1-6)]GalNAc
# How it was run: as §1
# [19] = target: Neu5Ac(a2-6)GlcNAc(b1-4)GlcNAc(b1-4)GlcNAc
# How it was run: as §1
# [20] = target: Neu5Ac(a2-8)Neu5Ac(a2-3)[GalNAc(b1-4)]Gal(b1-4)Glc
# How it was run: as §1
# [21] = target: Neu5Ac(a2-8)Neu5Ac(a2-8)Neu5Ac(a2-3)[Gal(b1-3)GalNAc(b1-4)]Gal(b1-4)Glc
# How it was run: as §1
# [22] = target: Neu5Ac(a2-8)Neu5Ac(a2-8)Neu5Ac(a2-3)[GalNAc(b1-4)]Gal(b1-4)Glc
# How it was run: as §1
binder,measurement,setting,value
Di AAL2 (Agrocybe aegerita) (protein) MTSNVITQDLPIPVASRGFADIVGFGLDGVVIGRNAVNLQPFLAVKNFAQNAGGWLTTKHVRLIADTTGTGKGDIVGFGNAGVYVSVNNGKNTFADPPKMVIANFGYDAGGWRVEKHLRYLADIRKIGRADIIGFGEKGVLVSRNNGGLNFGPATLVLKDFGYDAGGWRLDRHLRFLADVTGNGHLDIVGFGDKHVFISRNNGDGTFAPAKSVIDNFCIDAGGWKIGDHPRFVADLTGDGTADIIGCGKAGCWVALNNGGGVFGQVKLVINDFGTDKGWQAAKHPRFIADLTGNGRGDVVGFGNAGVYVALNNGDGTFQSAKLVLKDFGVQQGWTVSKHRRFVVDLTGDGCADIIGFGEKETLVSYNDGKGNFGPVKALTNDFSFSGGKWAPETTVCWMANLDSSRHPAPAPMTSNVITQDLPIPVASRGFADIVGFGLDGVVIGRNAVNLQPFLAVKNFAQNAGGWLTTKHVRLIADTTGTGKGDIVGFGNAGVYVSVNNGKNTFADPPKMVIANFGYDAGGWRVEKHLRYLADIRKIGRADIIGFGEKGVLVSRNNGGLNFGPATLVLKDFGYDAGGWRLDRHLRFLADVTGNGHLDIVGFGDKHVFISRNNGDGTFAPAKSVIDNFCIDAGGWKIGDHPRFVADLTGDGTADIIGCGKAGCWVALNNGGGVFGQVKLVINDFGTDKGWQAAKHPRFIADLTGNGRGDVVGFGNAGVYVALNNGDGTFQSAKLVLKDFGVQQGWTVSKHRRFVVDLTGDGCADIIGFGEKETLVSYNDGKGNFGPVKALTNDFSFSGGKWAPETTVCWMANLDSSRH,glycan array binding signal (z-score),[1],5.83
same,glycan array binding signal (z-score),[2],3.47
same,glycan array binding signal (z-score),[3],3.72
same,glycan array binding signal (z-score),[4],5.12
same,glycan array binding signal (z-score),[5],5.42
same,glycan array binding signal (z-score),[6],4.23
same,glycan array binding signal (z-score),[7],5.39
same,glycan array binding signal (z-score),[8],5.42
same,glycan array binding signal (z-score),[9],5.09
same,glycan array binding signal (z-score),[10],5.69
same,glycan array binding signal (z-score),[11],-0.333
same,glycan array binding signal (z-score),[12],-0.327
same,glycan array binding signal (z-score),[13],-0.313
same,glycan array binding signal (z-score),[14],-0.218
same,glycan array binding signal (z-score),[15],-0.336
same,glycan array binding signal (z-score),[16],-0.285
same,glycan array binding signal (z-score),[17],-0.319
same,glycan array binding signal (z-score),[18],-0.251
same,glycan array binding signal (z-score),[19],-0.302
same,glycan array binding signal (z-score),[20],-0.29
same,glycan array binding signal (z-score),[21],-0.297
same,glycan array binding signal (z-score),[22],-0.284
